# Results reported in PubChem BioAssay (EPA / NIEHS).
# Results filed as inconclusive are left out. Activity calls are given as the source filed them. Rule for the calls, unless noted: active = hit-call score of the fitted dose curve at least 0.9, where 1 is the maximum; inconclusive = response in the unintended direction; inactive = score below 0.9.
# What was measured:
# [1] = ATG_Oct_MLP_CIS: Attagene CIS-FACTORIAL HepG2 Assay for human Octamer-Binding Transcription Factor (Oct) (AID 2282993; active = hit-call score of the fitted dose curve at least 0.9, where 1 is the maximum; inactive = score below 0.9); settings: HepG2 Attagene cis-factorial Oct reporter, mRNA; actives raise or lower the signal
# Method in brief: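 HepG2 cells transiently transfected with cis-promoter-driven multiplexed reporter transcription units, dosed for 24 h. Reporter mRNA quantified by RT-PCR, fluorescent labelling, HpaI digestion and capillary electrophoresis; bidirectional fits versus DMSO baseline.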
# [2] = target: Cellular tumor antigen p53 (Homo sapiens) (UniProt P04637); experiment: ATG_p53_CIS: Attagene CIS-FACTORIAL HepG2 Assay for human p53 Transcription Factor (AID 2282994; active = hit-call score of the fitted dose curve at least 0.9, where 1 is the maximum; inactive = score below 0.9); settings: HepG2 p53 cis-element reporter, Attagene mRNA; actives raise or lower the signal
# Cellular tumor antigen p53 (Homo sapiens), sequence (P04637 whole entry, looked up): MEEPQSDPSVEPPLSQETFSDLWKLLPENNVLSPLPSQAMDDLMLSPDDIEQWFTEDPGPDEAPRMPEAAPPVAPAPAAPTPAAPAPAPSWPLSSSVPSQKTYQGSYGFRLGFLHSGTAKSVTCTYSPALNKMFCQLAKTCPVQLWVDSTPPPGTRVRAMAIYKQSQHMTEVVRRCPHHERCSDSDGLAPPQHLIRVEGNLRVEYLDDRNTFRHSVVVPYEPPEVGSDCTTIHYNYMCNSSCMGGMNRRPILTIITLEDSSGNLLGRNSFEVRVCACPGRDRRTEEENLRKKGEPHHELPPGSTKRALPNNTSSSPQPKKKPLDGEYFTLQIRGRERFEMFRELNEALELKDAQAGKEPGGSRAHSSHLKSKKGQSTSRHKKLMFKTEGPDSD
# Method in brief: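 Multiplexed reporter mRNA assay in human HepG2 liver cells; cis-regulated units report endogenous factor activity. Values come from bidirectional curve fitting against DMSO negative control after 24 h treatment.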
# [3] = target: human Peroxisome Proliferator-activated Receptor alpha (PPARa), PPARA (gene 5465) (UniProt Q07869); experiment: ATG_PPARa_TRANS: Attagene TRANS-FACTORIAL HepG2 Assay for human Peroxisome Proliferator-activated Receptor alpha (PPARa) (AID 2283001);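 for AC50: potency for gain of reporter signal over DMSO so agonist or activator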
# Method in brief: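 Measures transcriptional activity of an exogenous chimeric PPARa-Gal4 protein in transiently transfected HepG2 cells after 24 h dosing. Reporter mRNA quantified via RT-PCR and capillary electrophoresis; DMSO served as negative control.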
# [4] = target: human Retinoic Acid Receptor beta (RARb), RARB (gene 5915) (UniProt P10826); experiment: ATG_RARb_TRANS: Attagene TRANS-FACTORIAL HepG2 Assay for human Retinoic Acid Receptor beta (AID 2283004)
# human Retinoic Acid Receptor beta (RARb), RARB (gene 5915), sequence (P10826 whole entry, looked up, the tested form may be a part): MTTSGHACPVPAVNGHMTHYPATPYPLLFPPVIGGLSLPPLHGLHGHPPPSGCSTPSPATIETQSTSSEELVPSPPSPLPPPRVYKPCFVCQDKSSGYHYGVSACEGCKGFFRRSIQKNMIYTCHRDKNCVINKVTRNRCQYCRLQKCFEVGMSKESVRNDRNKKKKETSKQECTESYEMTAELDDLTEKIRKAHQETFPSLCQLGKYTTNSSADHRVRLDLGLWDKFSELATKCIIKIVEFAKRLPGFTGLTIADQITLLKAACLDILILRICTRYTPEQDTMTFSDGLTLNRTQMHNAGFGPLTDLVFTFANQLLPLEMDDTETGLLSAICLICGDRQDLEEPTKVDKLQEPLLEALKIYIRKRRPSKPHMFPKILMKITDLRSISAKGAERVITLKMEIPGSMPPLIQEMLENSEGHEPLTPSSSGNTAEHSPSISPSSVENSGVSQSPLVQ
# Method in brief: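 HepG2, transient MRTU transfection, NR–Gal4 chimera, 24 h treatment; RT-PCR plus CE fluorescence detection of reporter mRNA; gain of signal vs DMSO.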
# [5] = target: Retinoic acid receptor alpha (Homo sapiens) (UniProt P10276); experiment: ATG_RARa_TRANS: Attagene TRANS-FACTORIAL HepG2 Assay for human Retinoic Acid Receptor alpha (RARa) (AID 2283005);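 for AC50: potency for increased reporter signal meaning RARa activation over DMSO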
# Retinoic acid receptor alpha (Homo sapiens), sequence (P10276 whole entry, looked up, the tested form may be a part): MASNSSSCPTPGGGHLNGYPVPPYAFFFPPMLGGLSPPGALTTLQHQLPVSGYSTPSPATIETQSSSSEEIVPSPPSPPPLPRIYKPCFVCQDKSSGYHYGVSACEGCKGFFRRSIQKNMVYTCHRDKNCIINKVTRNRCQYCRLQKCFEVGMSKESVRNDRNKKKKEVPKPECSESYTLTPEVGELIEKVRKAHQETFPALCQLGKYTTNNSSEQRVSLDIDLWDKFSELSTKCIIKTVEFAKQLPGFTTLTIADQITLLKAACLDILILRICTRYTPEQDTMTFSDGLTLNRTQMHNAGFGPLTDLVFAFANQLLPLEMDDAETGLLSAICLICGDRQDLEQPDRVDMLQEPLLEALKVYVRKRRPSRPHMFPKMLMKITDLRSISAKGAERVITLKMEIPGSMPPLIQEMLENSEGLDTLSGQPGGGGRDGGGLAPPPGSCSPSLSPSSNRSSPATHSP
# Method in brief: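 HepG2 transiently transfected with multiplex GAL4-UAS reporter units including a human RARa–GAL4 chimera; 24 h compound exposure. Reporter mRNA quantified by RT-PCR, 6-FAM labeling and capillary electrophoresis; gain of signal versus DMSO.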
# [6] = target: Peroxisome proliferator-activated receptor gamma (Homo sapiens) (UniProt P37231); experiment: ATG_PPARg_TRANS: Attagene TRANS-FACTORIAL HepG2 Assay for human Peroxisome Proliferator-activated Receptor-gamma (PPARg) (AID 2283007)
# Peroxisome proliferator-activated receptor gamma (Homo sapiens), sequence (P37231 whole entry, looked up, the tested form may be a part): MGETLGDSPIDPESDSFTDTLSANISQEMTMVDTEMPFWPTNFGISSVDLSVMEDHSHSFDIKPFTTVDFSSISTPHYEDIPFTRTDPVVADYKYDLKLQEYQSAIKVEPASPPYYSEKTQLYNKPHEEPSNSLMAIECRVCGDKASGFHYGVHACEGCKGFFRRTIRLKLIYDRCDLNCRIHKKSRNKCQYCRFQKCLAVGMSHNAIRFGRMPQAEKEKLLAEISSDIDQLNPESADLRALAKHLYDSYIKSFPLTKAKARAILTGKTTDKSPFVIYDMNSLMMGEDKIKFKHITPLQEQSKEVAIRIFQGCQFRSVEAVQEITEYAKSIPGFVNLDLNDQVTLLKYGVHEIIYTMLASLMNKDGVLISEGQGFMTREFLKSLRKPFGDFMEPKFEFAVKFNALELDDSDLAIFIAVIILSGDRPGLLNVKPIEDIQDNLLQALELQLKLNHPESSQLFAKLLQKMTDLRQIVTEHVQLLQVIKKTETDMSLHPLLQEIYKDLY
# Method in brief: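 A TRANS-format multiplexed reporter assay measures activity of an exogenous chimeric NR-Gal4 protein in HepG2 cells. After 24 h of chemical exposure, reporter transcripts are amplified, fluorescently labelled and sized by capillary electrophoresis, with gain of signal scored against DMSO.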
# [7] = target: Nuclear receptor subfamily 1 group I member 2 (Homo sapiens) (UniProt O75469); experiment: ATG_PXR_TRANS: Attagene TRANS-FACTORIAL HepG2 Assay for human Pregnane X Receptor (PXR) (AID 2283008)
# Nuclear receptor subfamily 1 group I member 2 (Homo sapiens), sequence (O75469 whole entry, looked up, the tested form may be a part): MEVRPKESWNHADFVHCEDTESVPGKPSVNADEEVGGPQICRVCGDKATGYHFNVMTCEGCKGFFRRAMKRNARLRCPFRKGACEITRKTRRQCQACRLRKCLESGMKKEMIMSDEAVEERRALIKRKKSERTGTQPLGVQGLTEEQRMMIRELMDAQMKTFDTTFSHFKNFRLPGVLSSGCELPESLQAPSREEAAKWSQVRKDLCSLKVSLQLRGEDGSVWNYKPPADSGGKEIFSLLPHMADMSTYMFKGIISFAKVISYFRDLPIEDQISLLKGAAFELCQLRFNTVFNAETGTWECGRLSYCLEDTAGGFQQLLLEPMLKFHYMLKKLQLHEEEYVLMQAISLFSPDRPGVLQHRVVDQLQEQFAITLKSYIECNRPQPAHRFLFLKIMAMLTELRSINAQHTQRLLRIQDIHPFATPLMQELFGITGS
# Method in brief: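 Measures mRNA induction of a GAL4-UAS-driven reporter in human HepG2 cells transiently expressing PXR fused to Gal4, following 24 h treatment. DMSO served as negative control and baseline.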
# [8] = target: human Retinoic Acid Receptor gamma (RARg), RARG (gene 5916) (UniProt P13631); experiment: ATG_RARg_TRANS: Attagene TRANS-FACTORIAL HepG2 Assay for human Retinoic Acid Receptor gamma (RARg) (AID 2283009)
# human Retinoic Acid Receptor gamma (RARg), RARG (gene 5916), sequence (P13631 whole entry, looked up, the tested form may be a part): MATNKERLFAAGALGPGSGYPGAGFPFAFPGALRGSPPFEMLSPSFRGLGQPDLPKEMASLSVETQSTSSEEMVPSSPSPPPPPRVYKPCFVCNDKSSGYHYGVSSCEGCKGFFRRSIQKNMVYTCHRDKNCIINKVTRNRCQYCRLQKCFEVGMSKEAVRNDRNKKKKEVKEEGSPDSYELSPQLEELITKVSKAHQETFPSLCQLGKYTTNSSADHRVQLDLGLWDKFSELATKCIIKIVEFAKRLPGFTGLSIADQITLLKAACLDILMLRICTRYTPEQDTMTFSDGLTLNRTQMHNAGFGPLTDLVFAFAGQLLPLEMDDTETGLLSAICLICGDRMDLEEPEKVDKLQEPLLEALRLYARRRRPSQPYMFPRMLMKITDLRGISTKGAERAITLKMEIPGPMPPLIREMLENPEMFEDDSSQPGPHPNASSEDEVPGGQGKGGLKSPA
# Method in brief: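 HepG2 cells transiently transfected with multiplexed reporter units expressing chimeric RARg-GAL4 and GAL4-UAS-driven reporters; 24 h compound exposure. Reporter mRNA quantified by RT-PCR with fluorescent labelling and capillary electrophoresis; gain-of-signal fitted relative to DMSO baseline.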
# [9] = target: human Retinoid X Receptor beta (RXRb), RXRB (gene 6257) (UniProt P28702); experiment: ATG_RXRb_TRANS: Attagene TRANS-FACTORIAL HepG2 Assay for human Retinoid X Receptor beta (RXRb) (AID 2283013)
# human Retinoid X Receptor beta (RXRb), RXRB (gene 6257), sequence (P28702 whole entry, looked up, the tested form may be a part): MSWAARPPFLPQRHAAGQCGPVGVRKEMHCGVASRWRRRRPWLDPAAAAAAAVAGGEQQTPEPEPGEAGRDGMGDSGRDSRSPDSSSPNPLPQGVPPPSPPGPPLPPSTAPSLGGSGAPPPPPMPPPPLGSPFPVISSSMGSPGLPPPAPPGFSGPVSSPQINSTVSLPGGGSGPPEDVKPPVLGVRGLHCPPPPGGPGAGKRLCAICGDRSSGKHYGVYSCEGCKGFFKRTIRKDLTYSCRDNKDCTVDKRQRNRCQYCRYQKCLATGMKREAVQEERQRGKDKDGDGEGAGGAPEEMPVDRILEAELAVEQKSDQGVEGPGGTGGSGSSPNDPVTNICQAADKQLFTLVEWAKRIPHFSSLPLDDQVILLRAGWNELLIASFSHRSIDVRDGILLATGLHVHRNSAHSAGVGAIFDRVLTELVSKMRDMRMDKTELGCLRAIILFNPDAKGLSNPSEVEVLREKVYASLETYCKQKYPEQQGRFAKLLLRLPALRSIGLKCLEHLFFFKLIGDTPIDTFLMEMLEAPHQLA
# Method in brief: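 HepG2 cells transiently transfected with multiplexed reporter units driven by GAL4-UAS and exogenous chimeric NR-Gal4 proteins; treated 24 h. Reporter mRNA measured by RT-PCR, 6-FAM labelling and capillary electrophoresis; gain-of-signal fitted versus DMSO baseline.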
# [10] = target: human Thyroid Receptor alpha (THRa1), THRA (gene 7067) (UniProt P10827); experiment: ATG_THRa1_TRANS: Attagene TRANS-FACTORIAL HepG2 Assay for human Thyroid Receptor alpha (THRa1) (AID 2283014)
# human Thyroid Receptor alpha (THRa1), THRA (gene 7067), sequence (P10827 whole entry, looked up, the tested form may be a part): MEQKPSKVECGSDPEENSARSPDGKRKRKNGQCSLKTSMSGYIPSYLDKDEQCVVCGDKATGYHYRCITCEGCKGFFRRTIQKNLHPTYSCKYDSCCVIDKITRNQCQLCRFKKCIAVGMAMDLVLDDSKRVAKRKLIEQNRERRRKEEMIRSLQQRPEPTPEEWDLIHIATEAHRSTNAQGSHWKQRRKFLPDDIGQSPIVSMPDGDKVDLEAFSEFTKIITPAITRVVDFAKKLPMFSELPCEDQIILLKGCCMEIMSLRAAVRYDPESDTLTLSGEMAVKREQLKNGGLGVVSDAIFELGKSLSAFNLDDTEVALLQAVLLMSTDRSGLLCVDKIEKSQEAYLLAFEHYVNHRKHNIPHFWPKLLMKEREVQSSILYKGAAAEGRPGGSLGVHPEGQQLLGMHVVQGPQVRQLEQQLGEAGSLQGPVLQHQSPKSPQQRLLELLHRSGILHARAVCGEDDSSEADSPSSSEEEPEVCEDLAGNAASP
# Method in brief: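 First, HepG2 cells receive multiple GAL4-UAS reporter units and the chimeric receptor. They are then dosed for 24 h, after which RNA is reverse-transcribed, amplified, labelled, HpaI-cut and sized by capillary electrophoresis; gain relative to DMSO is scored.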
# [11] = target: Retinoic acid receptor RXR-alpha (Homo sapiens) (UniProt P19793); experiment: ATG_RXRa_TRANS: Attagene TRANS-FACTORIAL HepG2 Assay for human Retinoid X Receptor alpha (RXRa) (AID 2283012)
# Method in brief: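 HepG2 cells transiently transfected with multiplexed GAL4-UAS reporter units and chimeric NR-GAL4 fusions, dosed 24 h. Reporter mRNA measured by RT-PCR, FAM labelling, HpaI digestion and capillary electrophoresis; gain-of-signal fitted relative to DMSO baseline.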
# [12] = target: human RAR-related Orphan Receptor gamma (RORg), RORC (gene 6097) (UniProt P51449); experiment: ATG_RORg_TRANS: Attagene TRANS-FACTORIAL HepG2 Assay for human RAR-related Orphan Receptor gamma (RORg) (AID 2283011)
# human RAR-related Orphan Receptor gamma (RORg), RORC (gene 6097), sequence (P51449 whole entry, looked up, the tested form may be a part): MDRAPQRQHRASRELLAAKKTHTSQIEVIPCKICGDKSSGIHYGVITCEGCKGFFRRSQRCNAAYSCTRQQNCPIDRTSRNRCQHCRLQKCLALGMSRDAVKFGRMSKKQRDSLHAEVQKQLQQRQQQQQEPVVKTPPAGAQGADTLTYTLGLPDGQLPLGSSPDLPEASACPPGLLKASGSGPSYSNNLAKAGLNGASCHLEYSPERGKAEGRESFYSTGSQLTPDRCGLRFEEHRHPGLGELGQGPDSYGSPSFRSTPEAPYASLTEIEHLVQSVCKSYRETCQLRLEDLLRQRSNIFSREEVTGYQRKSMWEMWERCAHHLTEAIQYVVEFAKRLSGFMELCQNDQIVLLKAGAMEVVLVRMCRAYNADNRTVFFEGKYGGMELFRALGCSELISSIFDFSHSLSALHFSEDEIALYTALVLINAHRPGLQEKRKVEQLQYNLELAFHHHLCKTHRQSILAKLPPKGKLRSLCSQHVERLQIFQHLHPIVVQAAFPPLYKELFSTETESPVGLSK
# Method in brief: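 Activity is scored as increase in GAL4-UAS reporter mRNA over DMSO, detected by fluorescent RT-PCR and capillary electrophoresis in HepG2 cells transiently expressing a RORg-Gal4 chimera, 24 h after dosing.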
# [13] = target: human RAR-related Orphan Receptor beta (RORb), RORB (gene 6096) (UniProt Q92753); experiment: ATG_RORb_TRANS: Attagene TRANS-FACTORIAL HepG2 Assay for human RAR-related Orphan Receptor beta (RORb) (AID 2283010)
# human RAR-related Orphan Receptor beta (RORb), RORB (gene 6096), sequence (Q92753 whole entry, looked up, the tested form may be a part): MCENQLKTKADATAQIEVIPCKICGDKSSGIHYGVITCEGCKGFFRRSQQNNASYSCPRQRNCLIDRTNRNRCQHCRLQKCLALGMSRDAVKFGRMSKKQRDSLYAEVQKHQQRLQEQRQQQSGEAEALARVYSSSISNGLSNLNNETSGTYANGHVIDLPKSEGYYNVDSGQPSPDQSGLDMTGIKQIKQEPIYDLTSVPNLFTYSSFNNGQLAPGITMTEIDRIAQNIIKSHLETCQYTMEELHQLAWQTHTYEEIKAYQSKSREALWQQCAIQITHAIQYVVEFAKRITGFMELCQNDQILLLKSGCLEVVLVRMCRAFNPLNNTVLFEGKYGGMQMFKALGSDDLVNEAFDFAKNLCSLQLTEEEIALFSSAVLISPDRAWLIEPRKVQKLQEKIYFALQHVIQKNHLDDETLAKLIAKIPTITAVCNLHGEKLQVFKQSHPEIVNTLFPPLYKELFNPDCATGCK
# Method in brief: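 HepG2 cells were transiently transfected with multiplexed GAL4-UAS reporter units expressing chimeric nuclear receptor–GAL4 proteins, then dosed for 24 h. Reporter mRNA was quantified by RT-PCR with fluorescent labelling and capillary electrophoresis; gain of signal was fitted relative to DMSO.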
smiles,measurement,setting,value
CCNc1nc(NCC)nc(SC)n1,outcome,[1],inactive
same,outcome,[2],inactive
same,outcome,[3],inactive
same,outcome,[4],inactive
same,outcome,[5],inactive
same,outcome,[6],inactive
same,outcome,[7],inactive
same,outcome,[8],inactive
same,outcome,[9],inactive
same,outcome,[10],inactive
C=CC(=O)[O][Sn]([CH2]CCC)([CH2]CCC)[CH2]CCC,AC50,[1],0.348 µM (active)
same,outcome,[2],inactive
same,AC50,[3],0.599 µM (active)
same,AC50,[6],0.0934 µM (active)
same,AC50,[7],0.237 µM (active)
same,AC50,[11],0.00177 µM (active)
same,AC50,[9],0.000682 µM (active)
same,outcome,[10],inactive
BrCCCCBr,outcome,[1],inactive
same,outcome,[2],inactive
same,outcome,[3],inactive
same,outcome,[4],inactive
same,outcome,[6],inactive
same,outcome,[12],inactive
CCCCC(CC)C(=O)Cl (configuration not stated),outcome,[1],inactive
same,outcome,[2],inactive
same,outcome,[3],inactive
same,outcome,[6],inactive
same,outcome,[7],inactive
same,outcome,[12],inactive
CCOC(=O)c1ccccc1S(=O)(=O)NC(=O)Nc1nc(Cl)cc(OC)n1,outcome,[1],inactive
same,outcome,[2],inactive
same,outcome,[3],inactive
same,outcome,[5],inactive
same,outcome,[7],inactive
same,outcome,[8],inactive
same,outcome,[13],inactive
same,outcome,[10],inactive
CCCCOC(C)=O,outcome,[1],inactive
same,outcome,[2],inactive
same,outcome,[3],inactive
same,outcome,[5],inactive
same,outcome,[6],inactive
same,outcome,[7],inactive
same,outcome,[8],inactive
same,outcome,[13],inactive
same,outcome,[12],inactive
same,outcome,[11],inactive
same,outcome,[10],inactive
Cc1cc(Cl)ccc1OCCCC(=O)O,outcome,[1],inactive
same,outcome,[2],inactive
same,outcome,[3],inactive
same,outcome,[4],inactive
same,outcome,[5],inactive
same,AC50,[6],61.5 µM (active)
same,outcome,[8],inactive
same,outcome,[12],inactive
same,outcome,[11],inactive
same,AC50,[9],27.7 µM (active)
same,outcome,[10],inactive
COC(=O)c1cc(Oc2ccc(Cl)cc2Cl)ccc1[N+](=O)[O-],outcome,[1],inactive
same,outcome,[2],inactive
same,outcome,[3],inactive
same,AC50,[6],20 µM (active)
same,AC50,[7],13.7 µM (active)
same,outcome,[8],inactive
same,outcome,[12],inactive
same,outcome,[11],inactive
same,outcome,[9],inactive
same,outcome,[10],inactive
Nc1nc(=S)[nH][nH]1,outcome,[1],inactive
same,outcome,[2],inactive
same,outcome,[3],inactive
same,outcome,[6],inactive
same,outcome,[7],inactive
CN(CCCC(O)c1cccnc1)N=O (configuration not stated),outcome,[1],inactive
same,outcome,[2],inactive
same,outcome,[3],inactive
same,outcome,[4],inactive
same,outcome,[5],inactive
same,outcome,[6],inactive
same,outcome,[7],inactive
same,outcome,[13],inactive
same,outcome,[11],inactive
Cc1cc(Cl)ccc1O,outcome,[1],inactive
same,outcome,[2],inactive
same,outcome,[3],inactive
same,outcome,[5],inactive
same,outcome,[6],inactive
same,outcome,[7],inactive
same,outcome,[11],inactive
Nc1ccc(Br)cc1,outcome,[1],inactive
same,outcome,[2],inactive
same,outcome,[3],inactive
same,outcome,[6],inactive
same,outcome,[7],inactive
same,outcome,[13],inactive
same,outcome,[11],inactive
same,outcome,[9],inactive
same,outcome,[10],inactive
OCC(c1ccc(Cl)cc1)c1ccc(Cl)cc1,AC50,[1],57.9 µM (active)
same,outcome,[2],inactive
same,AC50,[3],55 µM (active)
same,AC50,[6],39.2 µM (active)
same,AC50,[7],20.1 µM (active)
same,outcome,[11],inactive
same,outcome,[9],inactive
same,outcome,[10],inactive
O=CCCl,AC50,[1],26 µM (active)
same,outcome,[2],inactive
same,outcome,[3],inactive
same,outcome,[4],inactive
same,outcome,[5],inactive
same,outcome,[6],inactive
same,outcome,[8],inactive
same,outcome,[11],inactive
same,outcome,[9],inactive
Cc1ccc(CCl)cc1,outcome,[1],inactive
same,outcome,[2],inactive
same,outcome,[3],inactive
same,outcome,[6],inactive
Cl[C@H]1OCCO[C@@H]1Cl,outcome,[1],inactive
same,outcome,[2],inactive
same,outcome,[3],inactive
same,outcome,[4],inactive
same,outcome,[6],inactive
same,outcome,[7],inactive
same,outcome,[8],inactive
same,outcome,[13],inactive
same,outcome,[12],inactive
same,outcome,[11],inactive
same,outcome,[9],inactive
Nc1nc(N)nc(Cl)n1,outcome,[1],inactive
same,outcome,[2],inactive
same,outcome,[3],inactive
same,outcome,[6],inactive
same,outcome,[8],inactive
same,outcome,[10],inactive
COP(=S)(OC)Oc1cc(Cl)c(I)cc1Cl,AC50,[1],30.7 µM (active)
same,AC50,[2],52.6 µM (active)
same,AC50,[3],38 µM (active)
same,AC50,[6],28.3 µM (active)
same,AC50,[7],21.8 µM (active)
same,outcome,[11],inactive
same,outcome,[10],inactive
CCCSP(=S)(OCC)Oc1ccc(SC)cc1 (configuration not stated),outcome,[1],inactive
same,outcome,[2],inactive
same,outcome,[3],inactive
same,AC50,[6],15.2 µM (active)
same,AC50,[7],3.65 µM (active)
same,outcome,[9],inactive
CC1(C)[C@H](/C=C2\CCSC2=O)[C@@H]1C(=O)OCc1coc(Cc2ccccc2)c1,outcome,[1],inactive
same,outcome,[2],inactive
same,outcome,[3],inactive
same,AC50,[6],1.05 µM (active)
same,AC50,[7],0.731 µM (active)
same,outcome,[13],inactive
same,outcome,[9],inactive
CCOc1ccc(N)cc1,outcome,[1],inactive
same,outcome,[2],inactive
same,outcome,[3],inactive
same,outcome,[4],inactive
same,outcome,[10],inactive
CCCCCCCCCCBr,outcome,[1],inactive
same,outcome,[2],inactive
same,outcome,[3],inactive
same,outcome,[5],inactive
same,AC50,[6],19.8 µM (active)
same,outcome,[7],inactive
same,outcome,[11],inactive
same,AC50,[9],100 µM (active)
O=C(Cl)OCCOCCOC(=O)Cl,outcome,[1],inactive
same,outcome,[2],inactive
same,outcome,[3],inactive
same,outcome,[4],inactive
same,outcome,[6],inactive
same,outcome,[7],inactive
same,outcome,[13],inactive
same,outcome,[9],inactive
same,outcome,[10],inactive
Clc1cnc(Oc2ccc(Oc3ncc(Cl)cc3Cl)cc2)c(Cl)c1,outcome,[1],inactive
same,outcome,[2],inactive
same,outcome,[3],inactive
same,AC50,[6],16.7 µM (active)
same,AC50,[7],7.48 µM (active)
same,outcome,[13],inactive
O=C1c2ccccc2C(=O)C1C(=O)C(c1ccccc1)c1ccc(Cl)cc1 (configuration not stated),AC50,[1],6.7 µM (active)
same,outcome,[2],inactive
same,outcome,[3],inactive
same,outcome,[4],inactive
same,AC50,[5],26.1 µM (active)
same,AC50,[6],3.11 µM (active)
same,AC50,[7],2.45 µM (active)
same,outcome,[8],inactive
same,outcome,[13],inactive
same,outcome,[11],inactive
CCN(N=O)C(N)=O,outcome,[1],inactive
same,outcome,[2],inactive
same,outcome,[3],inactive
same,outcome,[4],inactive
same,outcome,[5],inactive
same,outcome,[6],inactive
same,outcome,[7],inactive
same,outcome,[11],inactive
Cc1cccc(C)c1NC(=O)CN1CCCC1=O,outcome,[1],inactive
same,outcome,[2],inactive
same,outcome,[3],inactive
same,outcome,[4],inactive
same,outcome,[6],inactive
same,outcome,[7],inactive
same,outcome,[11],inactive
COc1ccc([N+](=O)[O-])cc1O,outcome,[1],inactive
same,outcome,[2],inactive
same,outcome,[3],inactive
same,outcome,[4],inactive
same,outcome,[6],inactive
same,outcome,[8],inactive
same,outcome,[13],inactive
same,outcome,[9],inactive
same,outcome,[10],inactive
c1ccc2c(c1)Oc1ccccc1O2,outcome,[1],inactive
same,outcome,[2],inactive
same,outcome,[3],inactive
same,outcome,[4],inactive
same,outcome,[7],inactive
same,outcome,[13],inactive
same,outcome,[11],inactive
